This is an account of results in PubChem BioAssay (EPA / NIEHS).

Results filed as inconclusive are left out. The source made the active and inactive calls. The calls were made as follows, unless noted: active = hit-call score of the fitted dose curve at least 0.9, where 1 is the maximum; inactive = score below 0.9.

The target in experiment [1] is human Thyroid Receptor alpha (THRa1), THRA (gene 7067) (UniProt P10827). The experiment in a line: ATG_THRa1_TRANS: Attagene TRANS-FACTORIAL HepG2 Assay for human Thyroid Receptor alpha (THRa1) (AID 2283014; active = hit-call score of the fitted dose curve at least 0.9, where 1 is the maximum). The procedure, abridged: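 Transcripts from GAL4-UAS-driven reporters, measured after 24 h compound exposure by RT-PCR plus capillary electrophoresis of 6-FAM-labeled fragments, were fitted for gain of signal relative to DMSO. Cells: transiently transfected HepG2 expressing NR-Gal4 chimeras.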

The target of experiment [2] is human Vitamin D Receptor (VDR), VDR (gene 7421) (UniProt P11473). The experiment in a line: ATG_VDR_TRANS: Attagene TRANS-FACTORIAL HepG2 Assay for human Vitamin D Receptor (VDR) (AID 2283022; active = hit-call score of the fitted dose curve at least 0.9, where 1 is the maximum). The procedure, abridged: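 Transactivation by an exogenous VDR-Gal4 chimera in transiently transfected HepG2 cells was measured as reporter transcript level 24 hours after chemical treatment. RT-PCR products were analysed by capillary electrophoresis and fitted in the positive direction relative to DMSO.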

Read-out in experiment [3]: E-selectin (Homo sapiens) (UniProt P16581)
The experiment in a line: BSK_3C_Eselectin: BioMAP Diversity Plus: 3C Assay for Eselectin Biomarker Activity (AID 2283015).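 As to outcome: cell surface E-selectin protein quantified by ELISA 24 h after dosing.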 The settings on record: primary human endothelial cells (HUVEC); actives raise or lower the signal. The procedure, abridged: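 E-selectin ELISA readout, fitted bidirectionally relative to DMSO, taken 24 h post-dosing in HUVEC cultures of the 3C system. Overt cytotoxicity tracked with sulforhodamine B staining of parallel wells.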

Read-out in experiment [4]: Interleukin-1 alpha (IL1a), IL1A (gene 3552)
The experiment in a line: BSK_BE3C_IL1a: BioMAP Diversity Plus: BE3C Assay for Interleukin-1 alpha (IL1a) Biomarker Activity (AID 2283016). The settings on record: primary human bronchial epithelial cells; actives raise or lower the signal. The procedure, abridged: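 ELISA read-out of IL-1a from human lung bronchial epithelial primary cells, 24 h post-dose. Gain or loss of signal fitted relative to DMSO negative control.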

Read-out in experiment [5]: Monocyte Chemoattractant Protein-1 (MCP1), CCL2 (gene 6347)
The experiment in a line: BSK_3C_MCP1: BioMAP Diversity Plus: 3C Assay for Monocyte Chemoattractant Protein-1 (MCP1) Biomarker Activity (AID 2283017). The settings on record: primary human endothelial cells (HUVEC); actives raise or lower the signal. An outline of the steps: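 MCP-1 was measured by ELISA 24 h after dosing in primary HUVEC 3C cultures and fitted in both directions relative to DMSO; cytotoxicity was checked by SRB total-protein staining in parallel wells.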

Read-out in experiment [6]: Monocyte Chemoattractant Protein-1 (MCP1), CCL2 (gene 6347)
The experiment in a line: BSK_4H_MCP1: BioMAP Diversity Plus: 4H Assay for Monocyte Chemoattractant Protein-1 (MCP1) Biomarker Activity (AID 2283018). The settings on record: primary human endothelial cells (HUVEC); actives raise or lower the signal. An outline of the steps:
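HUVEC primary cells, 24 h post-dose, MCP-1 by ELISA. Gain or loss of signal fitted bidirectionally vs DMSO baseline. Cytotoxicity: SRB stain (0.1% after 10% TCA fixation), read 560 nm, parallel cultures.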

Read-out in experiment [7]: Human Leukocyte Antigen - DR isotype (HLADR), HLA-DRA (gene 3122)
The experiment in a line: BSK_3C_HLADR: BioMAP Diversity Plus: 3C Assay for Human Leukocyte Antigen - DR isotype (HLADR) Biomarker Activity (AID 2283019).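 As to outcome: ELISA of cell-surface HLA-DR on HUVEC 24 h after dosing.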 To be noted: primary human endothelial cells (HUVEC); actives raise or lower the signal. An outline of the steps: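 Bidirectional fitting against DMSO was applied to the HLA-DR ELISA signal from human umbilical vein endothelial cells, 24 h post-dose. Cytotoxicity came from parallel SRB total-protein staining; 3C proliferation was counted by SRB at 48 h.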

Read-out in experiment [8]: Interleukin-8 (IL8), CXCL8 (gene 3576)
The experiment in a line: BSK_3C_IL8: BioMAP Diversity Plus: 3C Assay for Interleukin-8 (IL8) Biomarker Activity (AID 2283020). To be noted: primary human endothelial cells (HUVEC); actives raise or lower the signal. An outline of the steps: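 HUVEC, 3C stimulation; 24 h compound exposure; IL-8 read by ELISA; gain or loss of signal fitted relative to DMSO control.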

Read-out in experiment [9]: Monokine induced gamma interferon (MIG), CXCL9 (gene 4283)
The experiment in a line: BSK_3C_MIG: BioMAP Diversity Plus: 3C Assay for Monokine induced gamma interferon (MIG) Biomarker Activity (AID 2283021). The settings on record: primary human endothelial cells (HUVEC); actives raise or lower the signal. An outline of the steps:
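HUVEC, 3C system; 24 h chemical exposure; MIG by ELISA; bidirectional fit vs DMSO baseline.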

Experiment [10] in a line: BSK_3C_SRB: Viability Assessment in the BioMAP Diversity Plus: 3C Assay (AID 2283023).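 Also: fitted both ways against DMSO so a hit may be signal rise or drop.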 The settings on record: primary human endothelial cells (HUVEC). The procedure, abridged:
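Cytotoxicity readout in parallel HUVEC 3C cultures: after 24 h compound exposure, cells fixed with 10% TCA, stained with 0.1% SRB and read at 560 nm. Gain or loss relative to DMSO fitted.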

Read-out in experiment [11]: Matrix Metallopeptidase 1 (MMP1), MMP1 (gene 4312)
The experiment in a line: BSK_BE3C_MMP1: BioMAP Diversity Plus: BE3C Assay for Matrix Metallopeptidase 1 (MMP1) Biomarker Activity (AID 2283024). The settings on record: primary human bronchial epithelial cells; actives raise or lower the signal. An outline of the steps: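 ELISA read-out of MMP1 in human lung bronchial epithelial primary cultures, 24 h post-dose; bidirectional curve fit vs DMSO baseline, gain or loss of signal scored.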

Experiment [12] can be described thus: BSK_3C_Vis: BioMAP Diversity Plus: 3C Assay for Morphology Visualization (AID 2283025).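 Also: fitted both ways so gain or loss versus DMSO counts.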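 As to AC50: light microscopy image of cell morphology used as background control.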 The settings on record: primary human endothelial cells (HUVEC). An outline of the steps:
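HUVEC, 3C system; light microscopy of morphology at 24 h post-dose. Bidirectional fit vs DMSO baseline. Secondary readout, background-control function.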

Read-out in experiment [13]: Pselectin, SELP (gene 6403)
The experiment in a line: BSK_4H_Pselectin: BioMAP Diversity Plus: 4H Assay for Pselectin Biomarker Activity (AID 2283026). The settings on record: primary human endothelial cells (HUVEC); actives raise or lower the signal. The procedure, abridged:
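HUVEC, 24 h chemical exposure; P-selectin read by ELISA. Bidirectional curve fit vs DMSO baseline; gain or loss of signal scored.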

A short description of experiment [14]: BSK_BE3C_SRB: Viability Assessment in the BioMAP Diversity Plus: BE3C Assay (AID 2283028).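 As to AC50: fitted both ways so AC50 may mark signal gain or loss versus DMSO.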 To be noted: primary human bronchial epithelial cells. The procedure, abridged: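 Cytotoxicity read-out: SRB (0.1%) staining of TCA-fixed (10%) human lung bronchial epithelial cells, absorbance 560 nm, 24 h post-dosing. Curves fitted both directions relative to DMSO.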

Read-out in experiment [15]: Thrombomodulin, THBD (gene 7056)
The experiment in a line: BSK_3C_Thrombomodulin: BioMAP Diversity Plus: 3C Assay for Thrombomodulin Biomarker Activity (AID 2283029). The settings on record: primary human endothelial cells (HUVEC); actives raise or lower the signal. An outline of the steps: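 HUVEC, 3C conditions; compound 24 h; thrombomodulin by ELISA; bidirectional curve fit vs DMSO baseline; parallel SRB total-protein staining for cytotoxicity.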

Read-out in experiment [16]: Urokinase-type plasminogen activator receptor (uPAR), PLAUR (gene 5329)
The experiment in a line: BSK_4H_uPAR: BioMAP Diversity Plus: 4H Assay for Urokinase-type plasminogen activator receptor (uPAR) Biomarker Activity (AID 2283030). To be noted: primary human endothelial cells (HUVEC); actives raise or lower the signal. An outline of the steps:
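uPAR level read by ELISA on HUVEC cultures (BioMAP 4H) 24 h post-dosing, analyzed for gain or loss relative to DMSO. Parallel SRB staining assessed overt cytotoxicity.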

Read-out in experiment [17]: Vascular endothelial growth factor receptor 2 (Homo sapiens) (UniProt P35968)
The experiment in a line: BSK_4H_VEGFRII: BioMAP Diversity Plus: 4H Assay for Vascular endothelial growth factor receptor 2 (VEGFR2) Biomarker Activity (AID 2283031). To be noted: primary human endothelial cells (HUVEC); actives raise or lower the signal. The procedure, abridged: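 Measured by ELISA after 24 h of compound treatment: VEGFR2 on primary human umbilical vein endothelial cells, fitted in both directions relative to DMSO. Parallel cultures received SRB staining (560 nm) for overt cytotoxicity.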

Read-out in experiment [18]: Human Leukocyte Antigen - DR isotype (HLADR), HLA-DRA (gene 3122)
The experiment in a line: BSK_BE3C_HLADR: BioMAP Diversity Plus: BE3C Assay for Human Leukocyte Antigen - DR isotype (HLADR) Biomarker Activity (AID 2283032). To be noted: primary human bronchial epithelial cells; actives raise or lower the signal. An outline of the steps: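 Primary human bronchial epithelial cells (BE3C); 24 h chemical exposure; HLA-DR by ELISA; bidirectional curve fit vs DMSO baseline.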

The nature of experiment [19]: BSK_4H_SRB: Viability Assessment in the BioMAP Diversity Plus: 4H Assay (AID 2283027).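 Also: cells exposed to compound for 24 h before staining.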 To be noted: primary human endothelial cells (HUVEC). The procedure, abridged: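 Cytotoxicity read-out in primary human endothelial cells: after 24 h compound exposure, cells were TCA-fixed (10%), stained with 0.1% SRB and absorbance taken at 560 nm. Values fitted in both directions relative to DMSO.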

Chain of E-selectin (Homo sapiens) (P16581 whole entry, looked up): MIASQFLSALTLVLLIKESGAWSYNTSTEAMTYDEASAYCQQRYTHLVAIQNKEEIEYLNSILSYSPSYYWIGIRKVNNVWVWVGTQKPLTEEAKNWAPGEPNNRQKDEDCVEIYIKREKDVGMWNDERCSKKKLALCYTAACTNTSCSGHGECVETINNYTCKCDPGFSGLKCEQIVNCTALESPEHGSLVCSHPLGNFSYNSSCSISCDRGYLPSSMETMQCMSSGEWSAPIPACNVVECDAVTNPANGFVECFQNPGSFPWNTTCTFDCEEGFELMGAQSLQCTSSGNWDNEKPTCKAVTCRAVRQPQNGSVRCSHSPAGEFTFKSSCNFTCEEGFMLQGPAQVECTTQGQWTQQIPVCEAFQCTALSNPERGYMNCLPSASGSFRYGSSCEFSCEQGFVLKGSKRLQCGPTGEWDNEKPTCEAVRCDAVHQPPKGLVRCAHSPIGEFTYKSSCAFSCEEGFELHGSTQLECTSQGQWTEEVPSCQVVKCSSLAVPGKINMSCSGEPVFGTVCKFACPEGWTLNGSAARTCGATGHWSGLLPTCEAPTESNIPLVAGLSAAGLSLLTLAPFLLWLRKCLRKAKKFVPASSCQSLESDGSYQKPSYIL
Chain of human Thyroid Receptor alpha (THRa1), THRA (gene 7067) (P10827 whole entry, looked up, the tested form may be a part): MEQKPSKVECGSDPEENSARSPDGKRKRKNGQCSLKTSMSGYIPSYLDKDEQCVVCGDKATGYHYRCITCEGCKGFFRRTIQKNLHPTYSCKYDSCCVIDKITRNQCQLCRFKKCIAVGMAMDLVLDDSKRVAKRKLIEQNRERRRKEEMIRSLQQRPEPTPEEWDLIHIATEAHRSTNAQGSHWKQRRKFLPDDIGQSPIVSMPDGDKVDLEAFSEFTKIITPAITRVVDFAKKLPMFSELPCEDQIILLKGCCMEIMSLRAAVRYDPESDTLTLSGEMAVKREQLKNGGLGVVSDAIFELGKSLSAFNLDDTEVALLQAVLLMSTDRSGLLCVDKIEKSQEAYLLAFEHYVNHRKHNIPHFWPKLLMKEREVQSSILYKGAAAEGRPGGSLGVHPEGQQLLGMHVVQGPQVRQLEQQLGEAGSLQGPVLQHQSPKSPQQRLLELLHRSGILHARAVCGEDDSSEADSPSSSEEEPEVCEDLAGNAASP
Chain of human Vitamin D Receptor (VDR), VDR (gene 7421) (P11473 whole entry, looked up, the tested form may be a part): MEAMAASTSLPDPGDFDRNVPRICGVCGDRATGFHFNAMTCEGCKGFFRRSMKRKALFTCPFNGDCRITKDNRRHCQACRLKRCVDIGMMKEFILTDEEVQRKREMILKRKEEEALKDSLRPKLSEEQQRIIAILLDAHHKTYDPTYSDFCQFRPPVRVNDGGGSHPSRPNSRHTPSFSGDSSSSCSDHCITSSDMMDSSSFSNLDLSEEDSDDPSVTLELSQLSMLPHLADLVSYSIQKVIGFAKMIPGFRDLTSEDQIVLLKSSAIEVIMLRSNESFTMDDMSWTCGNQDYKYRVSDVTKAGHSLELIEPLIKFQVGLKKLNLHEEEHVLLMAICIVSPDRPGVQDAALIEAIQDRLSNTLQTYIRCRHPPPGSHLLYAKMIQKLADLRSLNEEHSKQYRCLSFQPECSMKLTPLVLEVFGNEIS

In the case of `CCC(=O)C=Cc1ccc(OC)cc1`, the outcome in [1] was inactive.
As for `CCc1cccc(CC)c1NC(=O)C(=O)O`, the outcome in experiment [1] and in experiment [2] was inactive.
`FCOC(C(F)(F)F)C(F)(F)F`: the compound was classed as inactive in experiment [2].
Same read-out and setting: the result for `CC1CCC(CO)CC1` (stereo not drawn) reads “inactive”.
For the compound `COc1cc(OC)nc(NC(=O)NS(=O)(=O)Nc2ccccc2C(=O)N(C)C)n1`, the outcome in [3], in experiment [4], in experiment [5], in experiment [6], in [7] and in experiment [8] was inactive. In addition, the outcome in [9], in [10], in experiment [11], in experiment [12], in experiment [13] and in experiment [14] was inactive. The outcome in experiment [15], in [16], in experiment [17] and in [18] was inactive.
Consider `CCCCCCCCCCCCOS(=O)(=O)O`, for which the outcome in [3], in [4], in experiment [5], in experiment [6], in experiment [7] and in experiment [8] was inactive. In addition, the result in experiment [9], in [11], in experiment [12], in experiment [13], in experiment [19] and in [15] was inactive. In addition, the result in experiment [16] and in [17] was inactive. Moreover, the half-maximal activity concentration (AC50) in experiment [14] is 32.6 µM (active); in [18], 26.2 µM (active).
In the case of `C=C(c1ccc(C(=O)O)cc1)c1cc2c(cc1C)C(C)(C)CCC2(C)C`, the compound was classed as inactive in experiment [1] and in experiment [2].
In the case of `CCCC=O`, the call in [2] was inactive.
On the same count and under the same terms, as for `Brc1cc(Br)c(Oc2c(Br)cc(Br)c(Br)c2Br)cc1Br`, the entry is “inactive”.
For `CCCCCCCCCCCCOC(=O)c1cc(O)c(O)c(O)c1`, the call in experiment [1] and in [2] was inactive.
On to `CCO[Si](CCC1CCC2OC2C1)(OCC)OCC` (stereo not drawn), for which the outcome in experiment [2] was inactive.
With `Nc1cc(Cl)c(-c2cc(Cl)c(N)cc2Cl)cc1Cl`, the compound was called inactive in experiment [1] and in [2].
`CC=O`: the compound was called inactive in experiment [1] and in [2].
Turning to `C=CC(F)(F)C(F)(F)C(F)(F)C(F)(F)F`, the compound was classed as inactive in experiment [2].
Turning to `NNc1nc(-c2ccc([N+](=O)[O-])cc2)cs1`, the AC50 in experiment [1] was 48.5 µM (active). Besides, the compound was called inactive in experiment [2].
With `CC(C)CCOCCC(C)C`, in [2], the result was inactive.
As to `N=C(N)c1ccc(OCCCCCOc2ccc(C(=N)N)cc2)cc1`, the AC50 was 0.932 µM (active) in experiment [3]; 10.1 µM (active) in [7]; 12.3 µM (active) in experiment [8]; 8.61 µM (active) in [12]; 7.2 µM (active) in experiment [13]; 3.47 µM (active) in experiment [16]. In [18], the AC50 was 22.7 µM (active). In addition, the result in experiment [4], in [5], in experiment [6], in [9], in experiment [2] and in [10] was inactive. Further, the result in experiment [11], in experiment [19], in [14], in [15] and in [17] was inactive.
As to `FC(F)(F)C1(F)C(F)(F)C(F)(F)C(F)(F)C(F)(C(F)(F)F)C1(F)F` (stereo not drawn), the call in experiment [2] was inactive.
Turning to `C=CC(=O)OCCN(CC)CC`, the compound was classed as inactive in experiment [1] and in experiment [2].

The AC50 is the midpoint of the concentration-response curve, whichever way the signal moves.
